D1 ag – agonists of human D1 dopamine receptor | HEK293 T-REx D1 cells, calcium flux, agonist mode | hit rate 1% among 360,000 | activation, % at 2 µM | AID 504660; in the data active = activation above about 30%
Target sequence (P21728 whole entry, looked up): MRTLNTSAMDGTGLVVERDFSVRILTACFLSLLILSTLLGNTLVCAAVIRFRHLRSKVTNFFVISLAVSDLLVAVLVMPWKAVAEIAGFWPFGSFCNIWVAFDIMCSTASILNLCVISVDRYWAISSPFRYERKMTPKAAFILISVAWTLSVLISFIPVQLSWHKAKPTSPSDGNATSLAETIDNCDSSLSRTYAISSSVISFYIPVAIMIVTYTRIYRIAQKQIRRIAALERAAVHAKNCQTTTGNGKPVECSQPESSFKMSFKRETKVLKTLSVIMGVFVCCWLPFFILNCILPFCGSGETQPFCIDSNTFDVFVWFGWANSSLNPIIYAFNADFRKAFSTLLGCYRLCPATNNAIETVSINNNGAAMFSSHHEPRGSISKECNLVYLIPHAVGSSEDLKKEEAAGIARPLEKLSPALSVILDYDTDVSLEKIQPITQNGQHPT
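Inducible HEK293 T-REx D1 cells, force-coupled to calcium signalling, were plated at 4000 cells/well with tetracycline and held overnight at 30 C. After no-wash calcium dye loading, compound-evoked calcium rise over 180 s flagged agonists.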
DRD3 antagonist – D3 dopamine receptor (human) antagonism; P35462; D3R cells, DiscoveRx beta-arrestin luminescence, antagonist mode; active compounds read low; max response, negative = inhibition, %; hit rate 2.5% among 360,000; AID 652054; in the data active = max response below about -50%; inconclusive = no clear call, values can overlap the other calls
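Cells plated overnight at 1500 cells/well, then exposed to library compounds with dopamine controls for 90 minutes at 37 degrees C. DiscoveRx reagent added for 30–60 minutes at room temperature; luminescence read, quantitative HTS format.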
D1 antag – antagonists of human D1 dopamine receptor; P21728; HEK293 TREx D1 cells, calcium flux, dopamine EC80; active compounds read low; activity change, negative = inhibition, % at 10 µM; hit rate 3.2% among 360,000; AID 504652; in the data active = activity change below about -30%
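Inducible Hek293 Trex D1 cells (tetracycline, overnight, 30 C). Calcium dye 30–90 min RT. Antagonist mode: EC80 dopamine added after 180 s compound read.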
D3 ag – D3 dopamine receptor (human) agonism. P35462. D3R DiscoveRx beta-arrestin cells, luminescence, 90 min. max activation, %. hit rate 0.58% among 410,000; in the data active = max activation above about 30%
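Cells at 1500/well, incubated overnight, then treated with pinned compounds (dopamine as control) for 90 min at 37 degrees C. DiscoveRx reagent added for 30 - 60 minutes at room temperature; luminescence read.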
D1 potentiator – enhances dopamine response at the human D1 receptor. AID 504651. hit rate 0.036% among 360,000. HEK293 TREx D1 cells, calcium flux, dopamine EC20 potentiation. potentiation, % at 10 µM; in the data active = potentiation above about 30%
Hits are given with their value; 0 = inactive; ? = inconclusive; - = no result given. Shown are actives, neighbours in structure and some others; about 6% of the full set was active somewhere.

SMILES	D1 ag	DRD3 antagonist	D1 antag	D3 ag	D1 potentiator
Nc1nc(N=Nc2ccc(O)cc2)cc(=O)[nH]1	-	-90	-	0	-
COc1cc(/C=C(\C#N)C(=O)NCCc2ccccc2)cc(OC)c1O	72.7	0	0	0	0
Cc1ccccc1Cn1cnc2nc3c(cc2c1=O)CC(C)CC3 (centres undefined)	0	-	0	0	0
COc1ccc(NC(=O)COC(=O)CN2C(=O)c3ccccc3C2=O)cc1	0	-54	0	0	0
Cc1cc2nc(CSc3ccccc3)cc(=O)n2[nH]1	0	0	-32.9	0	0
COc1ccc(Cl)cc1NC(=O)C1CCN(S(=O)(=O)c2ccc3c(c2)CCCN3C(=O)C2CCC2)CC1	0	-	0	0	0
COc1cc(CNCc2c[nH]c3ccccc23)cc(OC)c1	0	0	-40	0	0
COc1cccc(-c2cc(C(=O)Nc3nc4ccccc4s3)c3ccccc3n2)c1	0	-59	0	0	0
COc1ccc(CCn2c3c(c(=O)[nH]c2=O)C(NC(=O)c2ccc(C(C)(C)C)cc2)(C(F)(F)F)C(=O)N3)cc1OC (centres undefined)	0	-	0	0	0
CC1CN(CC(O)COc2ccc(C(C)C)cc2)CC(C)O1 (centres undefined)	0	0	0	0	0
CCOC(=O)N1CCN(C(=O)CNC(=O)c2nn(-c3ccc(OC)c(OC)c3)c(=O)c3ccccc23)CC1	0	0	0	54	0
C[C@H]1CN([C@@H](C)CO)C(=O)CCCn2nncc2CO[C@@H]1CN(C)Cc1ccc2c(c1)OCCO2	-	0	-	0	-
O=C(/C=C/c1ccccc1)/C=C/c1ccccc1	0	-58.2	0	0	0
COC(=O)c1[nH]c2cc(OC)ccc2c1NC(=O)CCN1CCSCC1	0	-70	0	0	0
O=C(c1cc2cc3ccc(Cl)cc3nc2o1)N1CCN(c2cccc(Cl)c2)CC1	0	-	0	0	0
N#Cc1nc(-c2ccccc2F)oc1NC1CCCCC1	0	0	-34	0	-
COc1ccc(CNC(=O)c2cnc(N3CCCC3)nc2C)cc1	0	-	-44	0	0
COc1ccc2c(CNCCc3ccccc3OC)c(C(=O)O)n(Cc3ccc(F)cc3Cl)c2c1	0	-	0	0	0
Cc1nc(C)n(CC(O)COc2ccc3cc(Br)ccc3c2)n1 (centres undefined)	47	0	-32	0	0
COc1cc(C(=O)NCCOc2ccccc2)cc(OC)c1OC	0	0	0	0	0
CCOc1ccc(OCCOCCN2CCOCC2)cc1	0	?	0	0	0
CC(C)c1ccc(C(=O)NNC(=O)C2C3CCC(C3)C2C(=O)O)cc1 (centres undefined)	0	-	-74.8	-	0
COc1cccc(-c2nc(SCC(=O)NCC3CCCO3)c(-c3ccc(C)cc3)[nH]2)c1 (centres undefined)	0	-	0	0	0
Cc1ccc(Cl)c(OC(=O)Cn2cnc3c2c(=O)n(C)c(=O)n3C)c1	0	0	-40.9	0	0
COc1cccc(NC(=O)Cn2c(=O)n(CCCCC(=O)NCc3ccc4c(c3)OCO4)c(=O)c3ccccc32)c1	0	-	0	0	0
SMILES	D1 ag	DRD3 antagonist	D1 antag	D3 ag	D1 potentiator
O=C(Nc1nnc(-c2ccccc2)s1)c1cc(S(=O)(=O)N2CCOCC2)c(Cl)cc1Cl	0	-70	0	0	0
Cc1ccc(NC(=O)COC(=O)CCNS(=O)(=O)c2c(Cl)cccc2Cl)cc1	-	0	-	0	-
CC1CCc2c(sc3ncnc(NCCN4CCOCC4)c23)C1 (centres undefined)	0	-71	0	0	0
Cc1ccccc1NC(=O)N1CCC(CN2CCCC2)CC1	0	-	0	0	0
Cc1cc(NC(=O)CSCC(=O)N(C)Cc2cccc(Cl)c2)no1	0	0	0	0	0
Cc1ccc(NC2=C(N3CCCCC3)C(=O)c3ccccc3C2=O)cc1	0	-63	0	0	0
CCN(c1ccccc1)S(=O)(=O)c1ccc(C(=O)N(CCCN(C)C)c2nc3cc4c(cc3s2)OCO4)cc1	41.6	0	0	0	0
Cc1nnc(N)nc1C	0	0	-38	0	0
CC(O)(c1cccc(F)c1)c1nc(-c2cccc(F)c2)cs1 (centres undefined)	-	?	-	0	-
CC1CCN(CCc2nc3cc(NC(=O)NC4CCCCC4)ccc3n2C)CC1	0	-86	0	0	0
Cc1c(Cl)c(-c2n[nH]c(=S)n2-c2ccc(F)cc2)nn1C	0	-66	0	0	0
Cc1cccc(CCNC(=O)c2ccc3c(c2)nc2n3CCCCC2)c1	0	-	0	0	0
COc1ccc(/C(N)=N/OC(=O)CCc2ccccc2)cc1	0	0	0	0	0
Cc1ccc(-c2nnc(SCC(=O)NC(C)(C)C)nc2-c2ccc(C)cc2)cc1	0	-	0	0	0
Cc1ccc(NC(=S)NC2CCSc3ccccc32)cc1 (centres undefined)	0	?	-38	0	0
CC(OC(=O)c1cnccn1)C(=O)Nc1nc(-c2cccc([N+](=O)[O-])c2)cs1 (centres undefined)	0	0	-32	0	0
c1ccc(-c2nnc(CN3CCN(c4ccccn4)CC3)o2)cc1	0	-	0	97.8	0
CC(=O)N1CCN(S(=O)(=O)c2cccc(C(=O)OCC(=O)Nc3c(Cl)cccc3C(F)(F)F)c2)CC1	-	0	-	0	-
O=c1cc(N2CCCCC2)c(-c2ccccc2)nn1Cc1c(Cl)cccc1Cl	0	-69	0	0	0
CCOc1ccc(CCNC(=O)Cn2ccc3cc(S(=O)(=O)N4CCCCC4)ccc32)cc1	0	-	0	0	0
CC(O)(c1ccccc1)c1nc(-c2cc3ccccc3o2)cs1 (centres undefined)	-	-58	-	0	-
O=C(CC1Sc2ccccc2NC1=O)NNc1cc(Cl)ccc1Cl (centres undefined)	-	0	-	36	-
CSc1cccc(NC(=O)CN2C(=O)COc3ccc(Cl)cc32)c1	0	-	0	0	0
COc1ccc(S(=O)(=O)N2CCCC(C(=O)Nc3ccc(OC)c(OC)c3)C2)cc1 (centres undefined)	0	0	-31.1	0	0
Cc1cccc(/N=C/c2c(O)ccc3oc4c(c23)CCCC4)n1	0	?	0	0	0
SMILES	D1 ag	DRD3 antagonist	D1 antag	D3 ag	D1 potentiator
CC1CCCCN1c1nnc(NC(=O)Nc2ccccc2F)s1 (centres undefined)	0	-	0	0	0
Cc1cc(C)cc(NC(=O)c2ccc3c(O)c(S(=O)(=O)c4ccccc4)c(=O)[nH]c3c2)c1	0	-	0	0	0
Clc1ccccc1CN1CCN(CCCc2ccccc2)CC1	0	-79.4	0	0	0
c1ccc(CN2CCN(Cc3nnc(-c4ccccc4)o3)CC2)cc1	0	0	0	0	0
CC(=O)CCC(=O)O	-	-	-	0	-
O=C(/C=C/c1ccccc1)c1ccc2ccccc2c1	-	-50.6	-	0	-
COc1ccc(CNC(=O)c2cc3c(-c4ccccc4F)nn(C)c3s2)cc1	0	-	0	0	0
Cc1ccc(-n2nc(C)c(C(=O)NCCCN3CCN(c4ccc(F)cc4)CC3)c2-n2cccc2)cc1	0	-	0	0	0
CCOc1nc(Nc2ccc(OC)cc2OC)nc(OCC)n1	0	0	-31	0	0
CCCCOc1ccc(C(=O)Nc2cccc(-c3nc4cccnc4s3)c2)cc1	0	-	0	0	0
